Experimental data as given in PubChem BioAssay.
The source made the active and inactive calls.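 How the source made its calls, unless noted: active means normalized viability below 100% at a tested concentration; inactive means the rest.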

Key:
[1] = drug combination growth inhibition, ovarian cancer – cell-based, oncology-focused library, rucaparib conditional, profiling panel (AID 1508598); conditions: patient-derived ovarian cancer cells, CellTiter-Glo viability, 144 h, stronger effect = lower value
[2] = liver-stage malaria parasite load reduction – cell-based, known kinase inhibitor set, luminescence, hepatoma host viability (AID 624392; call rule not given here;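 further: infected cells incubated roughly two days before readout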); conditions: Plasmodium liver stage in hepatoma cells, luciferase luminescence, concentration not given here; liver cell % of control: measured here: host liver cell viability; parasite % of control: stronger effect = lower value
[3] = altered dexamethasone sensitivity, NF-kB reporter, cell-based, luciferase, IL-1B stimulus (AID 624486; call rule not given here;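 on percent of negative control (+Dex): 100% = mean signal of vehicle control wells on the plate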); conditions: IL-1B + dexamethasone, luminescence; percent of negative control (+Dex): actives lie on both sides, concentration not given here; z-score: measured here: IL-1B alone, no Dex
[4] = C. elegans survival during P. aeruginosa infection – whole organism (AID 651566; call rule not given here;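 further: tested at 14 µM; sign flipped so higher z means a lower ratio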); conditions: C. elegans killed by P. aeruginosa, survival ratio
[5] = pro-inflammatory signaling induction in mouse macrophages – cell-based, murine, luminescence (AID 652131; call rule not given here); conditions: murine macrophage pro-inflammatory reporter, stronger effect = higher value
[6] = MELAS cybrid and Rieske KO viability enhancers – cell-based, MELAS cybrids, Rieske KO mouse fibroblasts, CellTiter-Glo, primary screen (AID 1508586;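 active means mean z-score across replicates of 1.96 or higher in either the MELAS or the Rieske mutant cell line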;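 further: z relative to plate mean and SD of compound and empty wells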); conditions: low glucose
[7] = galactose survival enhancers in mitochondrial complex I cybrids – cell-based, galactose medium, ATP luminescence, primary screen (AID 1645843;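 active means z-score of at least 1.8 in each of two replicates, scored against plate mean and spread of sample wells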;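 further: positive z means more ATP and so rescue of galactose-driven cybrid death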); conditions: complex I mutant cybrid cells, 72 h, stronger effect = higher value
[8] = at 0.000305 µM, OCI-C5x cells, with rucaparib 10 µM, 100% = cells with rucaparib alone
[9] = at 0.000305 µM, OCI-C5x cells, without rucaparib
[10] = at 0.000305 µM, OCI-P5x cells, with rucaparib 20 µM, 100% = cells with rucaparib alone
[11] = at 0.000305 µM, OCI-P5x cells, without rucaparib
[12] = at 0.00122 µM, OCI-C5x cells, with rucaparib 10 µM, 100% = cells with rucaparib alone
[13] = at 0.00122 µM, OCI-C5x cells, without rucaparib
[14] = at 0.00122 µM, OCI-P5x cells, with rucaparib 20 µM, 100% = cells with rucaparib alone
[15] = at 0.00122 µM, OCI-P5x cells, without rucaparib
[16] = at 0.00488 µM, OCI-C5x cells, with rucaparib 10 µM, 100% = cells with rucaparib alone
[17] = at 0.00488 µM, OCI-C5x cells, without rucaparib
[18] = at 0.00488 µM, OCI-P5x cells, with rucaparib 20 µM, 100% = cells with rucaparib alone
[19] = at 0.00488 µM, OCI-P5x cells, without rucaparib
[20] = at 0.0195 µM, OCI-C5x cells, with rucaparib 10 µM, 100% = cells with rucaparib alone
[21] = at 0.0195 µM, OCI-C5x cells, without rucaparib
[22] = at 0.0195 µM, OCI-P5x cells, with rucaparib 20 µM, 100% = cells with rucaparib alone
[23] = at 0.0195 µM, OCI-P5x cells, without rucaparib
[24] = at 0.0781 µM, OCI-C5x cells, with rucaparib 10 µM, 100% = cells with rucaparib alone
[25] = at 0.0781 µM, OCI-C5x cells, without rucaparib
[26] = at 0.0781 µM, OCI-P5x cells, with rucaparib 20 µM, 100% = cells with rucaparib alone
[27] = at 0.0781 µM, OCI-P5x cells, without rucaparib
[28] = at 0.313 µM, OCI-C5x cells, with rucaparib 10 µM, 100% = cells with rucaparib alone
[29] = at 0.313 µM, OCI-C5x cells, without rucaparib
[30] = at 0.313 µM, OCI-P5x cells, with rucaparib 20 µM, 100% = cells with rucaparib alone
[31] = at 0.313 µM, OCI-P5x cells, without rucaparib
[32] = at 1.25 µM, OCI-C5x cells, with rucaparib 10 µM, 100% = cells with rucaparib alone
[33] = at 1.25 µM, OCI-C5x cells, without rucaparib
[34] = at 1.25 µM, OCI-P5x cells, with rucaparib 20 µM, 100% = cells with rucaparib alone
[35] = at 1.25 µM, OCI-P5x cells, without rucaparib
[36] = at 5 µM, OCI-C5x cells, with rucaparib 10 µM, 100% = cells with rucaparib alone
[37] = at 5 µM, OCI-C5x cells, without rucaparib
[38] = at 5 µM, OCI-P5x cells, with rucaparib 20 µM, 100% = cells with rucaparib alone
[39] = at 5 µM, OCI-P5x cells, without rucaparib
[40] = MELAS cybrid survival, CellTiter-Glo 48 h, stronger effect = higher value
[41] = Rieske KO mouse fibroblast survival, CellTiter-Glo 72 h

CC[C@]1(O)C[C@@H]2CN(CCc3c([nH]c4ccccc34)[C@@](C(=O)OC)(c3cc4c(cc3OC)N(C=O)[C@@H]3C45CCN4CC=C[C@](CC)([C@H]45)[C@H](OC(C)=O)[C@]3(O)C(=O)OC)C2)C1 (some centres not stated)
active: viability [1, 9] 99.3% | viability [1, 10] 88.8% | viability [1, 11] 86.4% | viability [1, 13] 98.8% | viability [1, 15] 90.1% | viability [1, 19] 86.3% | viability [1, 20] 88.9% | viability [1, 21] 66.1% | viability [1, 22] 70.6% | viability [1, 23] 25.9% | viability [1, 24] 45.1% | viability [1, 25] 37.2% | viability [1, 26] 51% | viability [1, 27] 17.4% | viability [1, 28] 42.3% | viability [1, 29] 27.2% | viability [1, 30] 56.1% | viability [1, 31] 16.7% | viability [1, 32] 34.8% | viability [1, 33] 21.4% | viability [1, 34] 51% | viability [1, 35] 12.7% | viability [1, 36] 41.7% | viability [1, 37] 24.9% | viability [1, 38] 50.9% | viability [1, 39] 13.1%
inactive: viability [1, 8] 113% | viability [1, 12] 120% | viability [1, 14] 102% | viability [1, 16] 101% | viability [1, 17] 103% | viability [1, 18] 105%

c1ccc(Cn2c(-c3ccc(OC[C@H](C4CCNCC4)n4c(-c5ccccc5)nc5ccccc54)cc3)nc3ccccc32)cc1
active: viability [1, 10] 90.3% | viability [1, 11] 96.7% | viability [1, 14] 98.1% | viability [1, 15] 99.5% | viability [1, 18] 99.2% | viability [1, 22] 96.1% | viability [1, 26] 95.8% | viability [1, 34] 33.8% | viability [1, 36] 1.56% | viability [1, 37] 3.14% | viability [1, 38] 1.07% | viability [1, 39] 1.44%
inactive: viability [1, 8] 117% | viability [1, 9] 110% | viability [1, 12] 123% | viability [1, 13] 125% | viability [1, 16] 125% | viability [1, 17] 126% | viability [1, 19] 101% | viability [1, 20] 121% | viability [1, 21] 107% | viability [1, 23] 106% | viability [1, 24] 110% | viability [1, 25] 117% | viability [1, 27] 105% | viability [1, 28] 118% | viability [1, 29] 120% | viability [1, 30] 105% | viability [1, 31] 109% | viability [1, 32] 130% | viability [1, 33] 131% | viability [1, 35] 102%

CC(C)C[C@H](NP(=O)(O)O[C@@H]1O[C@@H](C)[C@H](O)[C@@H](O)[C@H]1O)C(=O)N[C@@H](Cc1c[nH]c2ccccc12)C(=O)O
active: viability [1, 11] 99.9% | viability [1, 14] 97.2% | viability [1, 19] 96.5% | viability [1, 23] 93.9% | viability [1, 26] 99.3% | viability [1, 27] 96.3% | viability [1, 30] 98.1% | viability [1, 31] 98.7% | viability [1, 34] 94.3% | viability [1, 35] 91.1% | viability [1, 38] 88.8% | viability [1, 39] 92%
inactive: viability [1, 8] 124% | viability [1, 9] 113% | viability [1, 10] 105% | viability [1, 12] 127% | viability [1, 13] 113% | viability [1, 15] 103% | viability [1, 16] 127% | viability [1, 17] 116% | viability [1, 18] 104% | viability [1, 20] 122% | viability [1, 21] 106% | viability [1, 22] 101% | viability [1, 24] 121% | viability [1, 25] 107% | viability [1, 28] 124% | viability [1, 29] 103% | viability [1, 32] 132% | viability [1, 33] 117% | viability [1, 36] 123% | viability [1, 37] 104%

NC(=O)c1sc(-n2cnc3ccccc32)cc1OCc1ccccc1Br
inactive: parasite % of control [2] 256% | percent of negative control (+Dex) [3] 101% | z-score [4] -0.075 | z-score [5] 0.164 | z-score [6, 40] -0.754
0.185: z-score [3]
77.6%: liver cell % of control [2]
-0.437: z-score [6, 41]

CCCCNC(=O)[C@@H]1C[C@H](CN2CCOCC2)CN(Cc2ccc(O)cc2)C1
inactive: z-score [6, 40] 1.06 | z-score [7] 0.115
-0.315: z-score [6, 41]

Cc1cccc(Nc2ncc(-c3ccccc3)o2)c1
-0.569: z-score [6, 41]
active: percent of negative control (+Dex) [3] 272%
inactive: parasite % of control [2] 180% | z-score [4] -1.25 | z-score [5] 1.33 | z-score [6, 40] 0.673
79.5%: liver cell % of control [2]
15.2: z-score [3]

CS(=O)(=O)CCNCc1coc(-c2ccc3ncnc(Nc4ccc(OCc5ccccc5)cc4)c3c2)c1
-0.13: z-score [3]
87.7%: liver cell % of control [2]
inactive: parasite % of control [2] 176% | percent of negative control (+Dex) [3] 90% | z-score [4] -0.225 | z-score [5] 2.75 | z-score [6, 40] -0.812
-0.493: z-score [6, 41]

C[C@]12CC[C@H]3c4ccc(O)cc4CC[C@H]3[C@@H]1CC[C@H]2O
inactive: viability [1, 9] 130% | viability [1, 10] 103% | viability [1, 11] 110% | viability [1, 12] 105% | viability [1, 13] 111% | viability [1, 14] 101% | viability [1, 15] 116% | viability [1, 16] 109% | viability [1, 17] 124% | viability [1, 18] 104% | viability [1, 19] 112% | viability [1, 21] 115% | viability [1, 22] 109% | viability [1, 23] 112% | viability [1, 24] 100% | viability [1, 25] 119% | viability [1, 26] 108% | viability [1, 27] 109% | viability [1, 28] 108% | viability [1, 29] 118% | viability [1, 30] 100% | viability [1, 31] 114% | viability [1, 32] 100% | viability [1, 33] 124% | viability [1, 34] 110% | viability [1, 35] 113% | viability [1, 38] 107% | viability [1, 39] 110%
active: viability [1, 8] 95.7% | viability [1, 20] 99.5% | viability [1, 36] 81% | viability [1, 37] 94.8%

COc1cc([C@H]2c3cc4c(cc3[C@@H](O[C@@H]3O[C@@H]5CO[C@@H](C)O[C@H]5[C@H](O)[C@@H]3O)[C@H]3COC(=O)[C@H]23)OCO4)cc(OC)c1O
inactive: viability [1, 8] 115% | viability [1, 9] 108% | viability [1, 12] 108% | viability [1, 13] 103% | viability [1, 16] 123% | viability [1, 17] 100% | viability [1, 18] 101% | viability [1, 19] 101% | viability [1, 20] 112% | viability [1, 21] 103% | viability [1, 24] 106%
active: viability [1, 10] 99.3% | viability [1, 11] 97.3% | viability [1, 14] 96.5% | viability [1, 15] 90.8% | viability [1, 22] 98.6% | viability [1, 23] 97.4% | viability [1, 25] 95.6% | viability [1, 26] 99.3% | viability [1, 27] 98.6% | viability [1, 28] 75.1% | viability [1, 29] 64.7% | viability [1, 30] 99.1% | viability [1, 31] 82% | viability [1, 32] 72% | viability [1, 33] 61.6% | viability [1, 34] 79.8% | viability [1, 35] 42.6% | viability [1, 36] 38.1% | viability [1, 37] 29.3% | viability [1, 38] 55.2% | viability [1, 39] 26.7%

C[C@H]1C[C@H]2[C@@H]3CCC4=CC(=O)C=C[C@]4(C)[C@@H]3C(=O)C[C@]2(C)[C@]1(O)C(=O)CO
inactive: viability [1, 8] 114% | viability [1, 9] 123% | viability [1, 11] 119% | viability [1, 12] 118% | viability [1, 13] 124% | viability [1, 14] 105% | viability [1, 15] 116% | viability [1, 16] 110% | viability [1, 17] 119% | viability [1, 19] 119% | viability [1, 20] 113% | viability [1, 21] 122% | viability [1, 22] 103% | viability [1, 23] 122% | viability [1, 24] 109% | viability [1, 25] 122% | viability [1, 26] 102% | viability [1, 27] 125% | viability [1, 28] 111% | viability [1, 29] 125% | viability [1, 30] 100% | viability [1, 31] 126% | viability [1, 32] 125% | viability [1, 33] 129% | viability [1, 34] 108% | viability [1, 35] 130% | viability [1, 36] 119% | viability [1, 37] 148%
active: viability [1, 10] 96.8% | viability [1, 18] 96.6%
